# Laboratory results published in PubChem BioAssay.
# Activity calls are given as the source filed them.
# Key:
# Albumin (Bos taurus) = Albumin (Bos taurus) (UniProt P02769); assay: compounds binding labelled BSA control protein – biochemical, small-molecule microarray, Alexa647 label, 635/667 nm fluorescence, artefact control for SMM control protein annotation, profiling panel (AID 1118); conditions: BSA-A647 binding, fluorescence 635 nm, higher = more signal;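 note: score merges 667 nm emission intensity and signal-to-noise per printed compound spot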
# [1] = probe aXIP binding to arrayed compounds – biochemical, NeuroSMM set, 635/667 nm fluorescence, primary screen (AID 1119); conditions: small-molecule microarray, higher = more signal, called active from +8 up or from −8 down;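 note: probe is the protein aXip251-270 applied at 1 µg/mL to compound-printed slides; binding of probe to printed compounds measured as 667 nm fluorescence plus signal to noise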
# [2] = probe aNOTCH3 binding on compound microarray – biochemical, small-molecule microarray, 635/667 nm fluorescence, primary screen (AID 1120); conditions: higher = more signal;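 note: probe is a biotin-tagged antibody raised against NOTCH3 rather than NOTCH3 protein; score merges spot fluorescence near 667 nm with spot signal to noise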
# [3] = probe aNOTCH2 binding on compound microarray – biochemical, small-molecule microarray, 635/667 nm fluorescence, primary screen (AID 1121); conditions: higher = more signal;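 note: score merges feature fluorescence read at 667 nm with its signal to noise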
# [4] = biological target: Carbonic anhydrase 2 (Homo sapiens) (UniProt P00918); assay: compounds binding carbonic anhydrase 2 – biochemical, small-molecule microarray, Alexa647-labelled CAII, profiling panel (AID 1122); conditions: CAII-A647 binding fluorescence, higher = more signal
# [5] = COS7 lysate on small-molecule microarray, probe aHis, 635 nm (AID 1123); conditions: COS7 cell lysate, fluorescence, higher = more signal;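 note: z-score combines 667nm fluorescence intensity with signal-to-noise per printed compound spot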
# [6] = probe aLAP1 signal on lysate-treated microarray – cell lysate, small-molecule microarray, COS7 lysate, primary screen (AID 1124); conditions: probe aLAP1, fluorescence, higher = more signal;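 note: lysate comes from COS7 cells expressing LAP1 and is applied at 0.3 µg/mL; score merges spot fluorescence near 667 nm with signal-to-noise over triplicate slides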
# Sam68 (KHDRBS1) = assay: compounds binding KHDRBS1 protein – biochemical, small-molecule microarray, 635 nm fluorescence, primary screen (AID 1125); conditions: higher = more signal;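 note: score merges 667 nm channel intensity with signal to noise over triplicate slides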
# [7] = tested on: Chordin-like protein 2 (CHRDL2); assay: compounds binding chordin-like 2 – biochemical, small-molecule microarray, 635 nm fluorescence, primary screen (AID 1126); conditions: fluorescence 635 nm, higher = more signal;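 note: printed compound slides probed with Chrdl2 protein at 4 µg/mL for 1 h at 4 C; score merges 667 nm emission intensity with signal to noise over three replicate slides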
# [8] = biological target: Concanavalin-A (Canavalia ensiformis) (UniProt P02866); assay: compounds binding concanavalin A lectin – biochemical, small-molecule microarray, Alexa647 label, 635 nm, artefact control for SMM control protein annotation, primary screen (AID 1127); conditions: ConA-A647 binding fluorescence, higher = more signal;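 note: z combines 667 nm emission intensity with signal-to-noise across three replicate slides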
# Concanavalin-A (Canavalia ensiformis), sequence (P02866 whole entry, looked up): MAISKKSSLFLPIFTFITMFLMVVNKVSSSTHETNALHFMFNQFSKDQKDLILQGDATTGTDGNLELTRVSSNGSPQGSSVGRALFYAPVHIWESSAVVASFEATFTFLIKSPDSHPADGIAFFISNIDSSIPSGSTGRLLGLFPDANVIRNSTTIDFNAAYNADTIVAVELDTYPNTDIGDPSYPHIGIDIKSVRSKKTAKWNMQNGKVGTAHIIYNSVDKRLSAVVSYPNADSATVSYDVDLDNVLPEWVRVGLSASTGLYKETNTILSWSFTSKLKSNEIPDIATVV
# Albumin (Bos taurus), sequence (P02769 whole entry, looked up): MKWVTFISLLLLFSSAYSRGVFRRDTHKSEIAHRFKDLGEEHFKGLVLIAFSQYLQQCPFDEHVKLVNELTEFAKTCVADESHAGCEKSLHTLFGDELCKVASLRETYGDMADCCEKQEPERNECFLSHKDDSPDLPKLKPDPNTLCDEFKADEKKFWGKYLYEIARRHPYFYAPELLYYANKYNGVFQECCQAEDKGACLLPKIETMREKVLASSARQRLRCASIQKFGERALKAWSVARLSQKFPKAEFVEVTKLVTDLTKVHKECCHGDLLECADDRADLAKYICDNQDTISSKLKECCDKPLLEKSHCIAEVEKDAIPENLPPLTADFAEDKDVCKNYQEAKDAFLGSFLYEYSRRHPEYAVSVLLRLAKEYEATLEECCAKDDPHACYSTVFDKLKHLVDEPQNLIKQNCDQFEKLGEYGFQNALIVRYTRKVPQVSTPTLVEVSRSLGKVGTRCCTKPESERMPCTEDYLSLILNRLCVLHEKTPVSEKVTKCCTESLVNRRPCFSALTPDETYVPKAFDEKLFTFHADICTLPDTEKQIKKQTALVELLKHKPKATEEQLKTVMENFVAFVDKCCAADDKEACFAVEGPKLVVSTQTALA
SMILES,composite z-score (Albumin (Bos taurus)),composite Z-score [1],composite z-score [2],composite z-score [3],composite z-score [4],composite z-score [5],composite z-score [6],composite z-score (Sam68 (KHDRBS1)),composite z-score [7],composite z-score [8]
O=C1OCCC/C=C\[C@H]2OC34C=CCN(Cc5ccccc5)C(=O)[C@H]3N(CCO)C(=O)[C@@H]4C12 (stereo not given in full),-0.78,0.822 (inactive),0.157,-0.0658,0.885,1.11,0.623,0.747,-0.32,-0.619
CCCN1C(=O)[C@@]2(c3ccc([N+](=O)[O-])cc3)CC(=O)N(C3CCCCC3)[C@@H]2c2ccc(CO)cc21,-0.328,2.02 (inactive),-0.15,-0.112,-0.139,0.361,-0.435,0.268,0.649,0.31
CCCCCCCCCCC(O)C1C=CC2C(=O)N(C)C(=O)C2N1Nc1ccccc1 (stereo not given),0.0703,0.636 (inactive),-0.0975,-0.271,-0.0594,0.907,0.478,-1.52,-1.84,-0.834
CC[C@H]1C2=C3C(CC[C@H]4C(OCc5ccc(F)cc5C(F)(F)F)OC[C@](C)([C@@H]34)N(C(=O)OC(C)(C)C)C2)C(COC(C)=O)C1COC(C)=O (stereo not given in full),0.761,-0.0238 (inactive),0.335,0.173,0.345,2.76,0.2,1.29,-1.23,0.957
COC(=O)[C@]1(Cc2ccccc2CN=[N+]=[N-])N=C(c2ccc(OCCCO)cc2)O[C@@H]1c1ccccc1N=[N+]=[N-],-0.427,-0.741 (inactive),0.0026,0.015,0.518,0.999,1.47,0.163,0.62,0.91
O=C1N(Cc2ccccc2)Cc2ccccc2C[C@@]12COC(c1ccc(OCCCO)cc1)=N2,-0.0983,0.852 (inactive),0.133,0.12,0.461,2.08,0.4,1.22,0.303,0.864
COc1ccc(C(O)C2C=CC3C(=O)N(c4ccccc4)C(=O)C3N2Nc2ccccc2F)c2ccccc12 (stereo not given),0.968,0.882 (inactive),0.785,0.579,0.762,2.23,1.34,1.3,-0.316,1.21
COc1ccc([Si](C)(C)[C@@H]2[C@@H](CC(=O)N3Cc4ccccc4C[C@H]3CO)O[C@]3(C(=O)N(Cc4ccc(I)cc4)c4ccccc43)[C@H]2C)cc1,-0.145,0.26 (inactive),0.0676,-0.133,0.284,0.583,-0.098,1,1.35,0.957
CCCNC(=O)[C@@]1(Sc2ccc(C)cc2)CC(=O)N(Cc2cc(C(F)(F)F)cc(C(F)(F)F)c2)[C@@H]1c1ccc(CO)cc1,-0.919,-0.0135 (inactive),-0.163,-0.169,0.504,0.506,-0.0318,-0.528,-1.11,-0.149
CC(C)(C)OC(=O)N1[C@@H](C=C(Br)Br)COC1(C)C,-0.121,0.274 (inactive),0.0522,-0.104,-0.0481,0.259,0.136,0.839,0.644,0.556
C=CC[C@]12N=C(c3ccc(OCCCO)cc3)O[C@H]1c1ccccc1N(CCC)C2=O,-0.0791,1.91 (inactive),0.467,0.14,0.705,2.85,0.674,1.29,1.2,1.09
